# Assay outcomes: PubChem, National Center for Advancing Translational Sciences (NCATS)
# Rows were chosen to be rich in hits. Some 21% of all compounds tested hit in one or more screens of this group.
# NS1 function inh – influenza NS1 inhibition; Potency, µM (highest dose often 46.1 µM), for the others: top-dose activity, positive = more growth; 270,000 compounds, 0.4% hits; also: potency is read from the fitted curve at half-maximal effect; actives are rising curves; nearly all actives have a fitted effect of over 50% in size
#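 Growth recovery, yeast-based: influenza A NS1 expressed in S. cerevisiae causes slow growth, and suppressors are detected by OD600. The parent strain without NS1 is used as positive control.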
# SARS PLP yeast – blocks SARS-CoV papain-like protease in a yeast assay | S. cerevisiae expressing SARS-CoV PLpro, growth rescue | Potency, µM (highest dose often 32.9 µM), for the others: at the top dose activity, positive = growth rescue, most hits filed as activators | 330,000 compounds, 0.19% hits; also: potency is read from the fitted curve at half-maximal effect; 0% is about no effect; nearly all actives have a fitted effect of over 55% in size
# Shiga inhibitor – Shiga toxin inhibition; AID 2315; Vero cells, Shiga toxin protein synthesis inhibition reporter; 290,000 compounds, 9.2% hits; inhibition, % at 38.7 µM; in the data active = inhibition mostly above about 28%, no sharp cut-off; inactive = mostly below about 43%; also: 0% is about no effect
# Pf growth 48h – P. falciparum growth inhibition at 48 hours (one generation) | Potency, µM (titrated, usually from 28.7 µM), for inactives: top-dose activity change, negative = inhibition, actives largely listed as inhibitors | P. falciparum luciferase growth in erythrocytes, 48 h | 310,000 compounds, 5.9% hits; active = well fitted inhibition curve with a large enough effect; inconclusive = small, poorly fitted or top-dose-only effect, or another doubt; inactive = no such curve, though single readings can be large or run the other way; also: potency is read from the fitted curve at half-maximal effect; % is scaled to controls: 0 for no effect and ±100 for the full control effect
#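 Firefly luciferase activity from engineered P. falciparum reports growth; inhibitors lower the luminescent signal. Cultures contained 2% hematocrit erythrocytes at 0.1% final parasitemia.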
# Pf growth 96h – inhibits malaria parasite growth, 96 h | P. falciparum luciferase reporter growth, 96 h | Potency, µM (doses to about 28.7 µM), for the others: top-dose activity change, negative = inhibition, hits mostly inhibitors | 320,000 compounds, 6.9% hits; active = well fitted inhibition curve with a large enough effect; inconclusive = small, poorly fitted or top-dose-only effect, or another doubt; inactive = no such curve, though single readings can be large or run the other way; also: potency is read from the fitted curve at half-maximal effect; % is scaled to controls: 0 for no effect and ±100 for the full control effect
#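 P. falciparum expressing integrated firefly luciferase grown in erythrocytes (2% hematocrit, 0.05% parasitemia final) with compounds for 96 hours at 37 C, 5% CO2. Growth inhibition read as loss of luminescence after adding luciferase detection reagent.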
# Cycloheximide cs – counter-screen hit for Shiga toxin inhibitors, cycloheximide | 300,000 compounds, 12% hits | max response, % | cell reporter, cycloheximide protein synthesis inhibition counterscreen; in the data active = max response mostly above about 13%, no sharp cut-off; inactive = mostly below about 14%; also: read at 38.3 µM for the half of the compounds with a filed dose; 0% is about no effect
# The depositor's hits bear a star; ? = inconclusive; · = no result shown; + = active, no number; [ ] = dose if it differs, or a comment. Unless noted, calls follow the shape of the full dose curve.
SMILES,NS1 function inh,SARS PLP yeast,Shiga inhibitor,Pf growth 48h,Pf growth 96h,Cycloheximide cs
O=C1COc2ccc(C(=O)COC(=O)Cc3ccsc3)cc2N1,-4.8%,0.9%,20.8,-1.7%,5.2%,11.0*
Cc1cccc(NC(=O)Cn2cnc3ccccc3c2=O)c1C,-2.2%,·,-2.0,24.0%,10.0%,2.6
COc1cc(C(=O)NC(=S)Nc2nc(-c3ccc(F)cc3)cs2)cc(OC)c1OC,-1.2%,-2.5%,9.0,2.6%,1.9%,1.0
CC1CCN(CCCNC(=O)Cc2c(C(=O)O)n(C)c3ccccc23)CC1,-0.6%,·,·,·,·,·
CC1(c2ccccc2Cl)NC(=O)N(CC(=O)N2CCN(S(=O)(=O)c3ccccc3)CC2)C1=O (stereo not given),·,-0.4%,·,?,-1.7%,·
Cc1ccccc1NC(=O)Nc1nc2ccc(S(C)(=O)=O)cc2s1,6.2%,6.0%,+,44.5%,?,13.8
COc1c2ccoc2cc2oc(=O)ccc12,·,0.3%,·,·,·,·
Cc1ccc(S(=O)(=O)NCCC(=O)NNC(=O)c2ccccc2O)cc1C,·,1.3%,·,-4.7%,7.9%,·
COc1ccc(C(=O)Nc2c(N)nc(SCC(=O)N3CCCCCC3)[nH]c2=O)cc1OC,9.4%,?,-0.7,-2.7%,?,-2.5
CCCCc1ccc(-n2c(Cc3cccs3)n[nH]c2=S)cc1,11.2%,-3.3%,-13.6,-12.1%,?,-7.6
CC(C)CNC(=O)CSc1ccc(S(=O)(=O)N(C)C2CCCCC2)cn1,·,-4.1%,·,9.28µM*,-13.4%,·
CCc1nn2c(=O)cc(CSc3nc4sc5c(c4c(=O)n3C)CCCC5)nc2s1,0.5%,·,·,·,·,·
CCOC(=O)c1c(C)c2c(n1C)CCC/C2=N\O,-13.8%,1.0%,17.6,21.8%,11.7µM*,11.7
Cc1ccc2oc(=O)n(Cc3ccccc3)c2c1,-19.3%,-3.1%,1.5,-2.8%,?,12.4
Cc1ccc(C2CC(c3ccccc3)=NN2C(=O)CSc2nnc(-c3ccc(Cl)cc3)o2)o1 (stereo not given),7.6%,·,-4.5,14.3%,12.6%,15.9
CCCCc1nnc2c(N(C)S(=O)(=O)c3ccc(C)cc3)nc3ccccc3n12,-2.0%,0.2%,8.5,?,11.7µM*,-1.1
CCS(=O)(=O)N1N=C(c2cccc(NS(C)(=O)=O)c2)CC1c1ccccc1 (stereo not given),·,0.2%,11.3,2.8%,7.2%,3.5
O=C(Nc1ccc(Cl)cn1)c1ccc2nccnc2c1,-4.3%,-4.7%,132.3*,129.5%,-1.9%,32.5*
CC(=O)N1c2ccccc2N(Cc2ccc(C)cc2C)C(=O)C1(C)C,-48.8%,-7.7%,-19.4,·,1.65µM*,-4.6
O=C(c1ccccc1F)N1CCN(c2ccc([N+](=O)[O-])c(NCc3cccnc3)c2)CC1,-5.3%,0.8%,-6.4,?,10.4µM*,-2.4
N#Cc1c(NC(=O)c2cc(C3CC3)on2)sc2c1CCC2,-56.9%,-14.1%,-3.4,·,-19.2%,0.7
Cc1ccccc1OCCCCn1cnc2ccccc21,-152.1%,7.6%,22.7,·,-11.4%,16.2*
O=C(COc1ncnc2ccccc12)Nc1cc(S(=O)(=O)N2CCOCC2)ccc1Cl,3.2%,-1.2%,8.8,-10.6%,-18.8%,-1.2
Clc1ccc(OCc2nn3c(-c4ccco4)nnc3s2)cc1,-145.3%,-16.5%,6.2,14.7µM*,-23.2%,11.6
Cc1cc(=O)oc(C)c1C(=O)OCC(=O)c1ccccc1,-10.6%,6.1%,33.7,26.7%,3.9%,29.6*
SMILES,NS1 function inh,SARS PLP yeast,Shiga inhibitor,Pf growth 48h,Pf growth 96h,Cycloheximide cs
CN(C)c1cccc(C(=O)N2CCCC(CCC(=O)NCc3ccccc3F)C2)c1 (stereo not given),-5.3%,-5.3%,15.6,3.29µM*,?,30.5*
Cc1c(C)c2ccc(O[C@@H]3O[C@H](CO)[C@H](O)[C@H](O)[C@H]3O)c(C)c2oc1=O,1.2%,-2.2%,5.6,16.8%,14.7%,6.0
O=C(C1=C[C@@H](c2csc3ccccc23)C[C@@H](OCc2ccc(CO)cc2)O1)N1CCN(Cc2ccccc2)CC1,2.5%,-2.9%,-5.7,?,5.22µM*,-2.0
CCC(=O)c1cc(F)c(N2CCN(S(=O)(=O)c3ccc(C)cc3)CC2)cc1C,-12.9%,-6.5%,12.3,?,10.4µM*,1.2
CCOCC(=O)Nc1cccc(OC)c1,3.8%,-26.2%,36.8,22.7%,-10.7%,15.5*
COc1ccc(/C=C(\CC(=O)O)c2nc3ccccc3o2)cc1,·,-13.1%,107.5*,213.6%,134.7%,38.8*
CCCCC(=O)N(CCOC)c1nnc(-c2ccc(OC)cc2)s1,-10.1%,2.4%,22.8,-19.8%,·,1.6
CCOc1ccc(NC(=O)Nc2ccc(NC(C)=O)cc2)cc1,·,-0.7%,21.7,18.3%,37.5%,2.8
Cc1cc(C(=O)OCC(=O)Nc2ccc(F)cc2)c(C)o1,-42.8%,-2.5%,-3.2,19.9%,-3.1%,-2.5
C=C1c2ccccc2NC(=O)N1c1ccc(OC)cc1,2.2%,-1.1%,36.0,7.9%,15.7%,12.2*
Cc1ccc(N=c2sc(C)c(C)n2C)cc1,7.9%,15.0%,79.7*,104.6%,81.8%,70.2*
O=C1CCCC(=O)N1c1ccc(NCCOCCO)c([N+](=O)[O-])c1,·,-1.0%,5.6,-18.4%,0.0%,-2.5
O=C1COc2ccc(C(=O)COC(=O)Cc3ccccc3F)cc2N1,·,1.6%,31.7,2.8%,16.2%,3.9
Cc1ccc(NC(=O)CN(C)S(=O)(=O)c2ccc(Br)s2)cc1F,-19.0%,17.0%,43.9*,13.5%,21.6%,20.7*
CC(C)c1ccc(/C=N/NC(=O)CCNC(=O)c2ccccc2)cc1,-7.2%,17.5%,96.3*,-4.6%,33.9%,20.5*
Fc1cc(Br)ccc1COc1ccc(-c2nnco2)cc1,1.1%,1.3%,92.7*,84.4%,83.4%,35.8*
CC(=O)CCc1ccc(OCCCCn2cncn2)cc1,-3.1%,-2.4%,50.6*,30.1%,46.9%,19.7*
COc1ccc(NC(=O)c2c(N)no[n+]2[O-])c(OC)c1,·,-1.2%,-12.5,31.9%,13.7%,9.3
Cc1cccc2nc(CSc3nnc4ccccn34)cn12,-7.6%,·,58.8*,219.5%,281.5%,36.5*
COc1ccc(N2CCN(C(=O)c3nc4nc(C)cc(C)n4n3)CC2)cc1,·,-7.5%,-3.7,?,-5.9%,6.8
